Screening data deposited in PubChem BioAssay by several laboratories.
Hits are enriched below; roughly 1.8% of the tested compounds scored in any of these assays.
Mcl1 Noxa PPI: Mcl-1/Noxa interaction inhibition | Q07820 | TR-FRET Mcl-1/Noxa peptide binding, 2 h | inhibition, % at 21.7 µM | hit rate 1.5% among 220,000;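 active = compounds that cut the protein-peptide binding signal by more than 50% relative to plate controls in a single-dose test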;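 also: His-tagged Mcl-1 with rhodamine Noxa BH3 peptide and terbium anti-His antibody; 0% = Mcl-1 plus Noxa peptide wells and 100% = peptide-only wells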
Mcl1-Bid inh: disrupts binding of human Mcl-1 to Bid peptide; hit rate 0.97% among 220,000; Q07820; inhibition, % at 21.7 µM; AID 1021; TR-FRET Mcl-1/Bid-Dy647 peptide binding, 1536-well;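 active = compounds that cut the binding signal by more than half at the single screening dose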;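 also: His-tagged Mcl-1 with europium anti-His antibody binding Bid BH3 peptide; 0% = Mcl-1 plus peptide wells and 100% = peptide-only wells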
TLR4-MyD88 BLA: inhibitors of human TLR4-MyD88 binding. O00206+Q99836. AID 861. inhibition, % at 8.4 µM. hit rate 0.18% among 200,000. HeLa CL3-4 TLR4/MyD88 BLA complementation, FRET ratio; in the data active = inhibition above about 25%;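 also: 0% = vehicle and 100% = reference inhibitor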
TLR9-MyD88 inh: TLR9-MyD88 interaction inhibition. Q9NR96+Q99836. inhibition, % at 4.98 µM. hit rate 0.21% among 340,000. CHO BLA complementation TLR9-MyD88, CCF4 FRET ratio;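 active = inhibition above the mean over all tested compounds plus 3 SD, cut at about 21% in these data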;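 also: 0% = DMSO only wells and 100% = clavulanate BLA inhibitor control wells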
Mcl-1 Bim block: inhibitors of Bim-Mcl-1 interaction, human; Q07820; Bead-based flow cytometry, Bim peptide-Mcl-1 binding; inhibition, % at 10 µM; hit rate 0.1% among 190,000; AID 1009; in the data active = inhibition above about 40%;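 also: 0% = no compound tracer wells and 100% = peptide blocker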
NOD2 RIPK2 PPI: inhibitors of human NOD2-RIPK2 interaction. hit rate 0.38% among 360,000. inhibition, % at 4.98 µM. CHO BLA complementation NOD2-RIPK2, CCF4 ratio. O43353; in the data active = inhibition above about 21%;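 also: 0% = vehicle only and 100% = reference blocker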
Target sequence (O43353 whole entry, looked up): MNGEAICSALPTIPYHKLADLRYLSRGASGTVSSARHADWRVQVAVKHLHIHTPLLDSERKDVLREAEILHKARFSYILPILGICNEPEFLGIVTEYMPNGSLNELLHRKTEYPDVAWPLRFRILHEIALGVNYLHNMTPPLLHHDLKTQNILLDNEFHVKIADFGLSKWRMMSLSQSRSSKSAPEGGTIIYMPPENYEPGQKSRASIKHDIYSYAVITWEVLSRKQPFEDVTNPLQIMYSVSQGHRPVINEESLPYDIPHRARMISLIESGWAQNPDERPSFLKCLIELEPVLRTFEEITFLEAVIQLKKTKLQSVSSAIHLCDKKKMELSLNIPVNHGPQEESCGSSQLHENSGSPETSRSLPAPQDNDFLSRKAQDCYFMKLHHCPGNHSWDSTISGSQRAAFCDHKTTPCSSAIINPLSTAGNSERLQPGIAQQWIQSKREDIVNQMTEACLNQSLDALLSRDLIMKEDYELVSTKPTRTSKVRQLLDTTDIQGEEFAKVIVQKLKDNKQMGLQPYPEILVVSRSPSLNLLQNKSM
Numbers without * were called inactive; / = not tested or not shown; ! = not confirmed by another sample.

SMILES	Mcl1 Noxa PPI	Mcl1-Bid inh	TLR4-MyD88 BLA	TLR9-MyD88 inh	Mcl-1 Bim block	NOD2 RIPK2 PPI
Cc1nn(CCc2nn[nH]n2)c2nc(-c3ccc(C4CCCCC4)cc3)cc(C(F)(F)F)c12	-45	59*	-8	-5	0	0
CCOc1c(C(N)=O)c(-c2ccccc2)c2c(=O)[nH]c3ccccc3n12	3	99*	8	-7	-7	-1
O=C(COC(=O)c1ccccc1-n1cnnn1)c1ccc(F)c(F)c1	/	/	/	-1	/	-14
COc1ccc(C(=O)Nc2c(-c3cccs3)c(=O)c3ccccc3n2C)cc1	13	-8	/	-12	/	-19
COc1ccc(NN=Nc2nc3c([nH]2)c(=O)n(C)c(=O)n3C)cc1	67*	6	/	11	/	-14
COC(=O)[C@]12CCCCC=C1N(Cc1ccco1)C(=O)[C@H](CC(=O)NCc1ccccc1)C2	/	/	/	/	/	3
COc1cccc(-c2ccc(NC(=O)C3CCCN(Cc4cnc(C)s4)C3)cc2)c1 (stereo not drawn)	/	/	/	-9	/	3
CCN(CC)c1ccc(NC(=O)CCCOc2cccc(C)c2)cc1	77*	-49	8	-2	1	-3
COc1cc(/C=C/C(=O)c2ccc(NS(=O)(=O)c3ccc(C)cc3)cc2)cc(OC)c1O	56*	4	1	10	4	1
C=CCNc1ncnc2c1ncn2[C@H]1CN(C2CCCC2)C[C@@H](CO)O1	/	/	/	/	/	-10
Cc1ccc2nc(N3CC(=O)Nc4ccccc43)nc(-c3ccccc3)c2c1	10	97*	-5	13	15	4
CN(C)S(=O)(=O)c1cccc(N=c2scc(-c3ccc4c(c3)NC(=O)CO4)n2CC2CCCO2)c1 (stereo not drawn)	-3	74*	-15	2	-1	1
CCCn1c(NCc2ccco2)nc2c1c(=O)n(C)c(=O)n2C	5	-37	0	-9	-2	3
COc1cc(/C=N/NC(=O)C2COc3ccccc3O2)ccc1O (stereo not drawn)	4	-36	/	3	/	-4
COCC(=O)N1CCC(Oc2ccc(C(=O)N3CCCCCC3)cc2)CC1	/	/	/	-5	/	-5
Cc1ccccc1NS(=O)(=O)c1ccc(OCC(=O)N2CCCC2)cc1	58*	4	6	-24	-2	2
O=C1/C(=C/c2ccc(N3CCOCC3)o2)SC(=Nc2ccccc2)N1CCc1c[nH]c2ccccc12	38	-63	14	14	-21	47*
O=C(N/N=C/c1ccc(N2CCOCC2)s1)c1ccccc1Cl	40	-26	8	6	0	-2
OCCC1CN(C2CCC2)CCN1Cc1ccc(F)c(F)c1 (stereo not drawn)	/	/	/	-5	/	-4
Cc1cccc(C(=O)N(Cc2ccc(C)o2)C2CCS(=O)(=O)C2)c1 (stereo not drawn)	/	/	/	-21	/	-8
CCC(CC)C(=O)Oc1c(Sc2ccccc2[N+](=O)[O-])c(C)nn1C(C)(C)C	-7	91*	9	3	-3	-1
CC(/C=C1\SC(=S)N(NC(=O)c2ccc(C)cc2)C1=O)=C\c1ccccc1	7	-9	-1	10	0	-5
CN(C)CC1CCCCC1OC(=O)c1ccc(S(=O)(=O)N(C)c2ccccc2)cc1 (stereo not drawn)	/	/	/	0	/	-1
O=C1Cc2ccccc2C(=O)N1Cc1cccc(Cl)c1	/	/	/	7	/	-10
O=C(Nc1cccc(Cl)c1)C1CCCN(C2=NS(=O)(=O)c3ccccc32)C1 (stereo not drawn)	/	/	/	-14	/	5
SMILES	Mcl1 Noxa PPI	Mcl1-Bid inh	TLR4-MyD88 BLA	TLR9-MyD88 inh	Mcl-1 Bim block	NOD2 RIPK2 PPI
CC(=NNC(=O)c1ccc(NS(=O)(=O)c2ccc(Br)cc2)cc1)c1cccnc1	/	/	/	4	/	-2
COc1ccccc1CC1(C)NC(=O)N(CC(=O)N2CCc3ccccc3C2)C1=O (stereo not drawn)	15	57*	-8	-2	1	-12
O=C(O)c1ccccc1CC(CCc1ccccc1)C(=O)O (stereo not drawn)	/	/	/	-6	/	4
COC(=O)c1ccc(OC(=O)CCN2C(=O)C3C4c5ccccc5C(c5ccccc54)C3C2=O)cc1 (stereo not drawn)	10	52*	-13	-4	-10	-18
CCC(=O)NC(c1ccc(C)cc1)c1cc(Cl)c2cccnc2c1O (stereo not drawn)	/	/	/	4	/	0
COc1ccc(NC(=O)c2ccco2)cc1NC(=O)c1ccco1	-23	0	-13	-8	41*	-4
Cc1ccc(C)c(NC(=O)CSc2nnc(-c3ccco3)o2)c1	2	2	14	7	0	3
O=C(O)c1cccc(N2C(=O)/C(=C/c3ccc(SCc4ccc(Cl)cc4)o3)SC2=S)c1	89*	84*	6	8	11	-1
N#C/C(=C/c1ccc(F)cc1)c1nnc(NC(=O)c2ccccc2)s1	68*	3	/	-12	/	-12
COc1cc2[nH]c(=S)n(N(C(C)=O)C(C)=O)c(=O)c2cc1OC	8	97*	-15	-2	-3	7
Cc1ccc(-c2cc(-c3ccccc3)nc(Cl)n2)cc1	6	-7	12	4	-2	-1
N[C@@H](Cc1cc(I)c(Oc2ccc(O)c(I)c2)c(I)c1)C(=O)O	105*!	66*!	-6	-6	0	-4
O=C(CCc1nc2ccccc2s1)OCc1ccccc1	1	-8	-14	4	-5	-16
COc1ccc(-c2oc(=O)c3cc(OC)c(OC)cc3c2/C=C/c2cccc([N+](=O)[O-])c2)cc1	/	/	/	-4	/	-6
CCOC(=O)c1c(NC(C)=O)sc2c(O)c(Br)cc(Br)c12	84*	-15	3	-11	-3	-2
O=C(O)CCc1ccc(-c2ccc(Br)cc2)n1Cc1ccco1	52*	-37	-5	5	0	-5
C=CCOc1ccccc1CN(C(=O)CCl)c1ccc2c(c1)OCO2	/	/	/	-3	/	-7
O=C(N/N=C/c1ccc(O)c(O)c1)c1ccc(CSc2cccc3cccnc23)cc1	76*	-6	-3	-5	-9	-11
CCCCCCCC/C=C\CCCCCCCC(=O)O	63*	-74	/	-15	/	-3
CC1=C(CC(=O)c2ccc(Cl)cc2)C(=O)c2ccccc2C1=O	-6	-14	-5	1	-2	7
CC1(C)CC(=O)N(c2cc(Cl)cc(Cl)c2)C(=O)C1	/	/	/	-9	/	-10
CN(C(=O)c1cc(COc2ccc(F)c(F)c2)on1)C1CCOC1 (stereo not drawn)	/	/	/	-9	/	11
O=C(CSc1nnc(-c2c[nH]c3ccccc23)o1)NCC1CCCO1 (stereo not drawn)	/	/	/	-2	/	-10
O=C(CN1CCN(c2ccccc2O)CC1)Nc1ccc([N+](=O)[O-])cc1Br	24	-3	-22	2	-1	0
COc1ccc(-c2csc(NC(=O)CSc3nc(C)cs3)n2)cc1	9	-10	-4	-3	-4	3
CCOc1ccc(C2C3=C(Nc4nc(N)[nH]c(=O)c42)c2ccccc2C3=O)cc1 (stereo not drawn)	76*	52*	-6	14	-7	6
